These are literature values, as cited in PubChem BioAssay AID977611.

About 3,900 (100%) of roughly 3,900 compounds were called active. The limit is not given here; nearly all actives have Kd up to about 4200 µM. The set was probably picked from earlier hits. The list shows a part of the results.

This data set in a line: PubChem AID 977611. The note with it: PDB protein-ligand complexes, literature Kd.

As to `CN(C)c1cc[n+](Cc2ccc(-c3ccccc3)cc2)cc1`, the dissociation constant Kd (protein: Human choline kinase a1, PDB entry 4cg9) is 0.62 µM (active).

Take `CN(C)c1cc[n+](Cc2ccc(CCCCc3ccc(CN4C=CC(N(C)c5ccc(Cl)cc5)C=C4)cc3)cc2)cc1`: the Kd (protein: Human choline kinase a1, PDB entry 4cg8) was 0.11 µM (active).

On to `CN(C)c1cc[n+](Cc2ccc(CCc3ccccc3)cc2)cc1`, for which the Kd (protein: Human choline kinase a1, PDB entry 4cga) was 0.4 µM (active).

In the case of `CN(C)c1cc[n+](Cc2ccc(-c3ccc(Cn4cnc(=N)c5[nH]cnc54)cc3)cc2)cc1`, the Kd (protein: CHOLINE KINASE ALPHA, PDB entry 4br3) was 1.9 µM (active).

For `CC(=O)N[C@H]1[C@H](O[C@@H]2[C@@H](O)[C@@H](O)O[C@H](CO)[C@@H]2O[C@H]2O[C@H](CO[C@@H]3O[C@@H](C)[C@H](O)[C@@H](O)[C@H]3O)[C@@H](O)[C@H](O)[C@H]2O)O[C@H](CO)[C@@H](O)[C@@H]1O`, the Kd (protein: TAIL SPIKE PROTEIN(D339N mutant), PDB entry 2x6x) is 210 µM (active).

Turning to `CC(=O)N[C@@H]1[C@@H](O[C@H]2O[C@H](CO)[C@H](O[C@H]3O[C@H](CO[C@@H]4O[C@@H](C)[C@H](O)[C@@H](O)[C@H]4O)[C@@H](O)[C@H](O)[C@H]3O)[C@H](O[C@@H]3O[C@H](CO)[C@@H](O)[C@H](O)[C@H]3NC(C)=O)[C@H]2O)[C@H](O)[C@@H](CO[C@H]2O[C@H](CO)[C@@H](O)[C@H](O)[C@H]2O)O[C@H]1O`, the dissociation constant Kd reads like this: (protein: TAIL SPIKE PROTEIN(D339A mutant), PDB entry 2x6y) 26 µM (active); (protein: TAIL SPIKE PROTEIN, PDB entry 2x85) 129 µM (active).

For the compound `CC(=O)N[C@H]1[C@H](O[C@H]2[C@H](O)[C@@H](O)[C@H](O[C@H]3[C@H](O)[C@@H](CO)OC[C@@H]3NC(C)=O)O[C@@H]2C(=O)O)O[C@H](CO)[C@@H](O)[C@@H]1O[C@@H]1O[C@H](C(=O)O)[C@@H](O)[C@H](O)[C@H]1O`, for the setting “protein: murine cd44 hyaluronan binding domain, PDB entry 4mrd”, the equilibrium dissociation constant (Kd) was 428 µM (active).

As for `CC(=O)N[C@@H]1[C@@H](O[C@H]2O[C@H](CO)[C@H](O[C@H]3O[C@H](CO[C@@H]4O[C@@H](C)[C@H](O)[C@@H](O)[C@H]4O)[C@@H](O)[C@H](O)[C@H]3O)[C@H](O[C@@H]3O[C@H](CO)[C@@H](O)[C@H](O)[C@H]3NC(C)=O)[C@H]2O)[C@H](O)[C@@H](CO[C@H]2O[C@H](CO)[C@@H](O)[C@H](O)[C@H]2O)O[C@@H]1O`, where the note is “protein: TAIL SPIKE PROTEIN(E372Q mutant), PDB entry 2x6w”, the dissociation constant Kd was 0.079 µM (active).

Take `CC(=O)N[C@H]1[C@H](O[C@@H]2[C@H](O[C@]3(C(=O)O)C[C@H](O)[C@@H](NC(C)=O)[C@H]([C@H](O)[C@H](O)CO)O3)[C@@H](O)[C@H](O[C@H]3[C@H](O)[C@@H](O)[C@H](O)O[C@@H]3CO)O[C@@H]2CO)O[C@H](CO)[C@H](O)[C@@H]1O[C@@H]1O[C@H](CO)[C@H](O)[C@H](O)[C@H]1O`: the equilibrium dissociation constant (Kd) (protein: ECXA, PDB entry 4l6t) was 0.032 µM (active).

As to `CC(=O)N[C@@H]1[C@@H](O)[C@H](O[C@@H]2O[C@H](CO)[C@@H](O[C@@H]3O[C@H](CO[C@H]4O[C@H](CO)[C@@H](O)[C@H](O)[C@@H]4O[C@@H]4O[C@H](CO)[C@@H](O)[C@H](O)[C@H]4NC(C)=O)[C@@H](O)[C@H](O[C@H]4O[C@H](CO)[C@@H](O)[C@H](O)[C@@H]4O[C@@H]4O[C@H](CO)[C@@H](O)[C@H](O)[C@H]4NC(C)=O)[C@@H]3O)[C@H](O)[C@H]2NC(C)=O)[C@@H](CO)O[C@H]1NC(=O)C[C@H](N)C(=O)O`, under “protein: LECTIN, PDB entry 3zyr”, the equilibrium dissociation constant (Kd) was 4.6 µM (active).

Regarding `Nc1c(I)c(C(=O)O)c(I)c(C(=O)O)c1I`, for the setting “protein: EXTRACELLULAR PROTEIN 6, PDB entry 4b9h”, the Kd is 4.5 µM (active).

For `N/C=C/CCNCCCN`, the Kd (protein: Putrescine-binding periplasmic protein (S38T, D39E, S87Y, A182D, D247S, F276W, L348Q mutation), PDB entry 4jdf) is 6400 µM (active).

In the case of `NCCCCNCCCN`, where the note is “protein: Phospholipase A2 VRV-PL-VIIIa, PDB entry 4qf8”, the Kd was 0.031 µM (active).

Take `COc1ccc2c(CC(=O)O)coc2c1`: under “protein: Pantothenate synthetase (T2A, E77G mutation), PDB entry 4ddh”, the Kd is 500 µM (active).

Regarding `NC1NC(=O)c2nc(CNc3ccc(C(=O)N[C@@H](CCC(=O)O)C(=O)O)cc3)cnc2N1` (stereo partly drawn), the dissociation constant (Kd) is 0.00019 µM (active) (protein: Folate receptor alpha, PDB entry 4lrh) and 0.0027 µM (active) (protein: Folate receptor beta, PDB entry 4kmz).

For the compound `NC1NC(=O)c2c(CCc3ccc(C(=O)N[C@@H](CCC(=O)O)C(=O)O)cc3)c[nH]c2N1` (stereo partly drawn), the Kd (protein: Folate receptor beta, PDB entry 4kn2) was 0.054 µM (active).

Consider `Nc1nc(N)c2nc(CNc3ccc(C(=O)N[C@@H](CCC(=O)O)C(=O)O)cc3)cnc2n1`, for which, under “protein: Folate receptor beta, PDB entry 4kn1”, the Kd was 0.144 µM (active).

As to `N[C@H](CNc1nc(-c2ccncc2)nc2sc3c(c12)CCCC3)Cc1ccccc1`, the Kd (protein: PROTEIN KINASE C IOTA TYPE, PDB entry 3zh8) was 0.341 µM (active).

Regarding `O=C(O)[C@H](O)CO[P+](O)(O)O`, the dissociation constant Kd (protein: human phosphoglycerate kinase, PDB entry 3c39) is 109 µM (active).

Turning to `O=C(O)CO[P+](O)(O)O`, the dissociation constant Kd by setting is: (protein: TRIOSEPHOSPHATE ISOMERASE (A198V, C202A, C222N mutation), PDB entry 4bi6) 113 µM (active); (protein: TRIOSEPHOSPHATE ISOMERASE (C202A mutation), PDB entry 4bi7) 26.4 µM (active).
